In PubChem BioAssay (NCATS):
Several values for one entry are separate records, joined by “and”; a condition that tells them apart may be missing. Identical values can stand only once. Results filed as inconclusive are left out. Activity calls are given as the source filed them. The call rests on the fitted dose curve; in most records, active means well fitted curve in the direction sought with a large enough effect; inconclusive means small, poorly fitted or top-dose-only effect, or another doubt; inactive means no such curve, though single readings can be large; an effect the other way counts as inactive or inconclusive.

Key:
[1] = target: Cellular tumor antigen p53 (Homo sapiens) (UniProt P04637); assay: Primary qHTS for small molecule compounds that upregulate eGFP-tagged delta133p53alpha (in N-terminal) cells. (AID 2060322); settings: NCI-H358 eGFP-delta133p53alpha fluorescence, 24 h; activation: active compounds read high; further: nearly all actives have a fitted effect of over 75% in size; further: potency means the concentration at half of the fitted maximal effect;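 on activation: series mostly up to about 56 µM; 0% = DMSO vehicle and 100% = reference activator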
Sequence of Cellular tumor antigen p53 (Homo sapiens) (P04637 whole entry, looked up): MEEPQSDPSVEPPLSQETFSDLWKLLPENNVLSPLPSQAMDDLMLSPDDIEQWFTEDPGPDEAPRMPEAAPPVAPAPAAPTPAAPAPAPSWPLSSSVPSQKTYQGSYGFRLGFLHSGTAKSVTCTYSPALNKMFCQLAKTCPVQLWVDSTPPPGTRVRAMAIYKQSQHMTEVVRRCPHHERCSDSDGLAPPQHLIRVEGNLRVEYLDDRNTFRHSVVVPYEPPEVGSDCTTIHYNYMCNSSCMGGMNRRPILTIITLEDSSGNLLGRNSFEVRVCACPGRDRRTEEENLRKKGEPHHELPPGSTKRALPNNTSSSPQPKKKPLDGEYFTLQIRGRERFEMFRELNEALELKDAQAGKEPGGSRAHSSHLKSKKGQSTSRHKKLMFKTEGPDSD
Method in brief: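 NCI-H358 cells pre-induced 24 h with 10 ng/ml doxycycline to express N-terminal eGFP-delta133p53alpha, then dosed 24 h at 37C without doxycycline; fixed, Hoechst-stained, GFP intensity by laser scanning cytometry, normalized to DMSO (0%) and 57.5 uM 5-azacytidine (100%).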

[2] = target: Aldehyde dehydrogenase, mitochondrial (Homo sapiens) (UniProt P05091); assay: qHTS for Inhibitors of the Aldehyde Dehydrogenase Family (ALDH2) Primary screen (AID 2061308);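 further: plate controls were vehicle for no effect and reference inhibitor for full effect; nearly all actives have a fitted effect of over 55% in size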
[3] = target: Retinaldehyde dehydrogenase 3 (Homo sapiens) (UniProt P47895); assay: qHTS for Inhibitors of the Aldehyde Dehydrogenase Family (ALDH1A3) Primary screen (AID 2061315);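 further: plate controls were DMSO vehicle for no effect and reference inhibitor for full effect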
[4] = target: Retinaldehyde dehydrogenase 3 (Homo sapiens) (UniProt P47895); assay: qHTS for Inhibitors of the Aldehyde Dehydrogenase Family (ALDH1A3) Validation screen (AID 2061312); further: on the % scale 0 is the no-effect control and ±100 the full control effect; nearly all actives have a fitted effect of over 45% in size
[5] = BET inhibitor-based combinations targeting novel dependencies in MECOM-rearranged (r) AML: OCI-AML3 cell line (AID 2202232); settings: Potency: OCI-AML3 viability;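 further: series mostly up to about 46 µM; plate controls were DMSO vehicle wells for no effect and wells without cells for full effect; nearly all actives have a fitted effect of over 35% in size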
Method in brief: (§1)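 AML cell lines seeded at 500 cells/well, treated with 11-point dose curves for 48 h. Viability by CellTiter-Glo luminescence, normalised to DMSO and empty wells; activity expressed as AUC and per-cell-line Z-transformed AUC.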

[6] = BET inhibitor-based combinations targeting novel dependencies in MECOM-rearranged (r) AML: HNT-34 cell line (AID 2202234);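 further: plate controls were vehicle wells for no effect and cell-free wells for full effect; nearly all actives have a fitted effect of over 35% in size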
Method in brief: (§2)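 Cells at 500/well were exposed for 48 hr to MIPE v5.0 drugs as 11-point dose curves. Viability was read by CellTiter-Glo luminescence and normalized to DMSO and empty-well controls. Activity was expressed as AUC and per-cell-line Z-AUC.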

[7] = BET inhibitor-based combinations targeting novel dependencies in MECOM-rearranged (r) AML: UCSD-AML1 cell line (AID 2202235);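 further: series mostly up to about 46 µM; plate controls were DMSO vehicle wells for no effect and blank wells for full effect; nearly all actives have a fitted effect of over 40% in size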
Method in brief: as §2

[8] = BET inhibitor-based combinations targeting novel dependencies in MECOM-rearranged (r) AML: AML-191 cell line (AID 2202236;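 further: plate controls were vehicle wells for no effect and wells without cells for full effect; nearly all actives have a fitted effect of over 35% in size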)
Method in brief: as §1

[9] = BET inhibitor-based combinations targeting novel dependencies in MECOM-rearranged (r) AML: AML-194 cell line (AID 2202237;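 further: plate controls were vehicle wells for no effect and wells without cells for full effect; nearly all actives have a fitted effect of over 40% in size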)
Method in brief: as §1

[10] = BET inhibitor-based combinations targeting novel dependencies in MECOM-rearranged (r) AML: SET-2 cell line (AID 2202231); settings: SET-2 AML cells viability, CellTiter-Glo luminescence, 48 h; viability: active compounds read low, series mostly up to about 46 µM;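 further: plate controls were DMSO treated cells for no effect and wells without cells for full effect; nearly all actives have a fitted effect of over 35% in size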
Method in brief: as §1

COC1C(O)C(C)OC(OC2C(CO)O[C@@H](O[C@@H]3CC4CCC5C(CC[C@]6(C)[C@@H](C7=CC(=O)OC7)CC[C@]56O)[C@@]4(C)[C@H](O)C3)C(O)C2O)C1O (stereo not given in full)
inactive: Potency [2] | Potency [3]
active: Potency [1] 5 µM

CO/C1=C\C(C)=C\[C@@H](C)[C@@H](O)[C@@H](C)C/C(C)=C/C=C/[C@H](OC)[C@@H]([C@@H](C)[C@@H](O)[C@H](C)[C@@]2(O)C[C@@H](O)[C@H](C)[C@@H](C(C)C)O2)OC1=O
inactive: activation [1] 13% | Potency [2] | Potency [3]

CCCCCn1cc(C(=O)C2C(C)(C)C2(C)C)c2ccccc21
inactive: activation [1] -0.955% | Potency [2] | Potency [3]

CCN1CC2(COC)C3[C@@H](OC)C4C1C3(C1C[C@]3(O)[C@H](OC(=O)c5ccccc5)C1[C@]4(OC(C)=O)[C@@H](O)[C@@H]3OC)[C@H](OC)C[C@H]2O (stereo not given in full)
inactive: activation [1] 8.33% | Potency [2] | Potency [3]

Cc1ccccc1-n1c(Cn2ncc3c(N)ncnc32)nc2cccc(C)c2c1=O
inactive: activation [1] 66.5% and 6.21% | Potency [2] | Potency [4] | Potency [3] | Potency [5] | Potency [6] | Potency [7] | Potency [8] | Potency [9]

O=C(Oc1ccc([N+](=O)[O-])cc1)N1CCN(Cc2cccc(Oc3ccccc3)c2)CC1
inactive: activation [1] 1.36% and 1.43% | Potency [2] | Potency [4] | Potency [3] | viability [10] 110% | Potency [8]

CC(=O)Nc1ccc(OC[C@](C)(O)C(=O)Nc2ccc([N+](=O)[O-])c(C(F)(F)F)c2)cc1
inactive: activation [1] 44.3% and 23.4% | Potency [2] | Potency [4] | Potency [3] | Potency [5] | Potency [6] | Potency [7] | Potency [8] | Potency [9]

N#Cc1ccc([C@H]2CCCC[C@H]2O)cc1C(F)(F)F
inactive: activation [1] 11% | Potency [2] | Potency [4] | Potency [3]

CCCCOC(=O)c1ccnc2cc(C(OCCN3CCCCC3)c3ccccc3Cl)sc12 (stereo not given)
inactive: activation [1] 25.7% | Potency [2] | Potency [3]

CC(C)=C1CC[C@]23CO[C@H](C2)[C@@](O)(C(=O)O)CCC13 (stereo not given in full)
inactive: activation [1] -4.58% | Potency [2] | Potency [3]

C=C1[C@@H]2CC[C@@]3(C)[C@H](c4ccoc4)OC(=O)C[C@]13O[C@H]1CC(=O)C(C)(C)[C@H](C(OC(C)=O)C(=O)OC)[C@]12C (stereo not given in full)
inactive: activation [1] -8.4% | Potency [2] | Potency [3]

CC1=CC2OC3[C@H](O)C[C@@](C)([C@]34CO4)[C@@]2(CO)[C@H](O)C1=O (stereo not given in full)
inactive: Potency [2] | Potency [3]
active: Potency [1] 23.9 µM

C[C@@](O)(COc1ccc(C#N)cc1)C(=O)Nc1ccc(C#N)c(C(F)(F)F)c1
inactive: activation [1] -6.21% | Potency [2] | Potency [3]
